From PubChem BioAssay AID1159580 (chemical genetic matrix, 2015)
“And” between values parts separate entries of the source, which are not always exact repeats. Identical values can stand only once. Out of some 5,500 compounds screened, about 2,000 (36%) were called active. About 18% were inconclusive and are not listed. No stated cut-off is given here; in the data, active means normalized growth mostly below about 0.91 (no sharp cut-off); inconclusive means no clear call, values can overlap the other calls; inactive means mostly above about 0.92. The list shows a part of the results.

Test: chemical genetic growth profiling, strain panel (AID 1159580);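 further: tested at 20 µM; growth read once vehicle control cultures reached saturation at 30 °C; 1 = growth at the plate median or of vehicle wells; lower values mean less growth of the strain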
Conditions: S. cerevisiae deletion strains, growth OD

Measured: normalized growth

OCCN(CCO)c1nc(N2CCCCC2)c2nc(N(CCO)CCO)nc(N3CCCCC3)c2n1
active: locus YDR195W, strain ref2 0.135 | locus YKR091W, strain srl3, hits give low values 0.551 | locus YOR083W, strain WHI5, hits give low values 0.233
inactive: locus YAL013W, strain DEP1, hits give low values 1.02 | locus YAL021C, strain ccr4, hits give low values 0.962 | locus YAL026C, strain drs2, hits give low values 0.964 | locus YAL030W, strain snc1, hits give low values 0.992 | locus YAL040C, strain CLN3, hits give low values 0.999 | locus YBL061C, strain skt5, hits give low values 0.992 | locus YBR009C, strain hhf1, hits give low values 0.981 | locus YBR021W, strain FUR4, hits give low values 0.956 | locus YBR023C, strain chs3, hits give low values 1 | locus YBR171W, strain sec66, hits give low values 0.994 | locus YBR229C, strain ROT2, hits give low values 1.01 | locus YBR231C, strain swc5, hits give low values 0.944 | locus YBR279W, strain paf1, hits give low values 0.986 | locus YCL011C, strain gbp2, hits give low values 0.998 | locus YCL016C, strain dcc1, hits give low values 1.03 | locus YCL029C, strain bik1, hits give low values 1.01 | locus YCL061C, strain MRC1 (second series), hits give low values 1 | locus YCL061C, strain MRC1, hits give low values 1 | locus YCL069W, strain vba3, hits give low values 0.97 | locus YCR088W, strain abp1, hits give low values 0.989 | locus YDL005C, strain med2, hits give low values 0.978 | locus YDL035C, strain GPR1, hits give low values 1.01 | locus YDL040C, strain nat1, hits give low values 0.976 | locus YDL074C, strain BRE1, hits give low values 0.979 | locus YDL101C, strain DUN1, hits give low values 1 | locus YDL134C, strain PPH21, hits give low values 1 | locus YDL185W, strain tfp1, hits give low values 0.995 | locus YDL192W, strain arf1, hits give low values 0.999 | locus YDR001C, strain nth1, hits give low values 0.993 | locus YDR069C, strain doa4, hits give low values 0.969 | locus YDR101C, strain arx1, hits give low values 0.99 | locus YDR137W, strain rgp1, hits give low values 1.01 | locus YDR150W, strain NUM1, hits give low values 1.01 | locus YDR159W, strain sac3, hits give low values 0.937 | locus YDR162C, strain NBP2, hits give low values 1 | locus YDR297W, strain sur2, hits give low values 0.997 | locus YDR318W, strain mcm21, hits give low values 0.996 | locus YDR334W, strain swr1, hits give low values 0.974 | locus YDR335W, strain msn5, hits give low values 0.988 | locus YDR363W, strain ESC2, hits give low values 1.03 | locus YDR388W, hits give low values 0.998 | locus YDR392W, strain spt3, hits give low values 0.898 | locus YDR502C, strain sam2, hits give low values 1.01 | locus YEL003W, strain gim4, hits give low values 0.964 | locus YEL037C, strain rad23, hits give low values 0.965 | locus YEL061C, strain CIN8 (second series), hits give low values 0.976 | locus YEL061C, strain CIN8, hits give low values 1.01 | locus YER002W, strain NOP16, hits give low values 1 | locus YER015W, strain faa2, hits give low values 0.978 | locus YER016W, strain bim1, hits give low values 0.976 | locus YER110C, hits give low values 1 | locus YER111C, strain swi4, hits give low values 0.971 | locus YER155C, strain BEM2 (second series), hits give low values 0.992 | locus YER155C, strain BEM2, hits give low values 1.01 | locus YER167W, strain BCK2, hits give low values 1.02 | locus YFR010W, strain ubp6, hits give low values 0.956 | locus YGL078C, strain dbp3, hits give low values 1 | locus YGL086W, strain mad1, hits give low values 0.998 | locus YGL167C, strain pmr1, hits give low values 0.987 | locus YGL173C, strain kem1, hits give low values 0.982 | locus YGL227W, strain vid30, hits give low values 0.989 | locus YGL240W, strain doc1, hits give low values 0.979 | locus YGL248W, strain PDE1, hits give low values 1.01 | locus YGL253W, strain hxk2, hits give low values 0.956 | locus YGR135W, strain pre9, hits give low values 0.993 | locus YGR229C, strain SMI1, hits give low values 0.996 | locus YGR252W, strain gcn5, hits give low values 0.931 | locus YHR013C, strain ard1, hits give low values 0.988 | locus YHR027C, strain rpn1, hits give low values 0.984 | locus YHR030C, strain SLT2, hits give low values 1.01 | locus YHR079C, strain IRE1 (second series), hits give low values 0.994 | locus YHR079C, strain IRE1, hits give low values 1.1 | locus YHR094C, strain hxt1, hits give low values 0.998 | locus YHR129C, strain ARP1, hits give low values 1.01 | locus YHR142W, strain chs7, hits give low values 0.97 | locus YHR200W, strain rpn10, hits give low values 1 | locus YIL066C, strain RNR3, hits give low values 1.02 | locus YIL073C, strain SPO22, hits give low values 1.01 | locus YIL125W, strain kgd1, hits give low values 1 | locus YIR030C, strain dcg1, hits give low values 0.995 | locus YJL092W, strain hpr5, hits give low values 0.979 | locus YJL095W, strain BCK1 (second series), hits give low values 0.997 | locus YJL095W, strain BCK1, hits give low values 0.988 and 1.01 | locus YJL115W, strain asf1, hits give low values 0.99 | locus YJL129C, strain trk1, hits give low values 0.95 | locus YJL134W, strain LCB3, hits give low values 1 | locus YJL154C, strain vps35, hits give low values 0.992 | locus YJL164C, strain tpk1, hits give low values 0.975 | locus YJL166W, strain qcr8, hits give low values 1.01 | locus YJL168C, strain set2, hits give low values 0.991 | locus YJL187C, strain SWE1 (second series), hits give low values 1 | locus YJL187C, strain SWE1, hits give low values 0.989 | locus YJR043C, strain POL32, hits give low values 1.01 | locus YJR066W, strain TOR1, hits give low values 0.982 | locus YJR075W, strain HOC1, hits give low values 0.997 | locus YKL009W, strain mrt4, hits give low values 0.998 | locus YKL068W, hits give low values 1 | locus YKL085W, strain MDH1 (second series), hits give low values 1.01 | locus YKL085W, strain MDH1, hits give low values 1.01 | locus YKL160W, strain elf1, hits give low values 1.04 | locus YKL190W, strain CNB1, hits give low values 1.01 | locus YKR001C, strain vps1, hits give low values 1.02 | locus YKR026C, strain gcn3, hits give low values 0.991 | locus YLL001W, strain dnm1, hits give low values 1 | locus YLL026W, hits give low values 0.99 | locus YLL041C, strain sdh2, hits give low values 0.969 | locus YLR027C, strain aat2, hits give low values 0.986 | locus YLR039C, strain RIC1, hits give low values 1.06 | locus YLR058C, strain SHM2, hits give low values 1.01 | locus YLR102C, strain apc9, hits give low values 0.987 | locus YLR113W, strain HOG1, hits give low values 0.999 | locus YLR221C, strain rsa3, hits give low values 1.02 | locus YLR258W, strain gsy2, hits give low values 0.997 | locus YLR262C, strain YPT6 (second series), hits give low values 1.02 | locus YLR262C, strain YPT6, hits give low values 0.994 | locus YLR268W, strain sec22, hits give low values 1.01 | locus YLR320W, strain mms22, hits give low values 1.04 | locus YLR330W, strain CHS5, hits give low values 1.01 | locus YLR342W, strain FKS1 (second series), hits give low values 1.02 | locus YLR342W, strain FKS1, hits give low values 0.99 | locus YLR357W, strain rsc2, hits give low values 0.985 | locus YLR370C, strain arc18, hits give low values 0.999 | locus YLR371W, strain rom2, hits give low values 0.996 | locus YLR384C, strain iki3, hits give low values 0.994 | locus YLR418C, strain cdc73, hits give low values 0.976 | locus YML016C, strain PPZ1, hits give low values 1.01 | locus YML032C, strain rad52, hits give low values 0.988 | locus YML120C, strain ndi1, hits give low values 1.02 | locus YML124C, strain tub3, hits give low values 0.995 | locus YMR058W, strain fet3, hits give low values 0.968 | locus YMR078C, strain ctf18, hits give low values 0.994 | locus YMR125W, strain sto1, hits give low values 0.992 | locus YMR129W, hits give low values 0.983 | locus YMR205C, strain PFK2, hits give low values 1.01 | locus YMR223W, strain ubp8, hits give low values 0.997 | locus YMR231W, strain pep5, hits give low values 0.989 | locus YMR307W, strain GAS1, hits give low values 1.02 and 0.989 | locus YNL067W, strain RPL9B, hits give low values 1 | locus YNL071W, strain lat1, hits give low values 0.98 | locus YNL128W, strain TEP1, hits give low values 0.995 | locus YNL153C, strain GIM3, hits give low values 0.968 | locus YNL175C, strain NOP13, hits give low values 0.993 | locus YNL183C, strain NPR1, hits give low values 0.956 | locus YNL197C, strain WHI3, hits give low values 0.988 | locus YNL209W, strain ssb2, hits give low values 0.993 | locus YNL224C, strain SQS1, hits give low values 0.999 | locus YNL233W, strain BNI4, hits give low values 0.982 | locus YNL248C, strain rpa49, hits give low values 0.973 | locus YNL250W, strain rad50, hits give low values 1.01 | locus YNL271C, strain bni1, hits give low values 0.998 | locus YNL298W, strain CLA4, hits give low values 0.991 | locus YNL307C, strain MCK1, hits give low values 0.997 | locus YNL322C, strain KRE1 (second series), hits give low values 0.988 | locus YNL322C, strain KRE1, hits give low values 1.02 | locus YNR049C, strain mso1, hits give low values 0.984 | locus YNR052C, strain pop2, hits give low values 1 | locus YOL012C, strain htz1 2.13 | locus YOL147C, strain pex11, hits give low values 1 | locus YOR001W, strain rrp6, hits give low values 0.928 | locus YOR061W, strain CKA2, hits give low values 1.02 | locus YOR069W, strain VPS5, hits give low values 1.01 | locus YOR070C, strain gyp1, hits give low values 0.996 | locus YOR080W, strain dia2, hits give low values 0.986 | locus YOR083W, strain WHI5 (second series), hits give low values 0.981 | locus YOR106W, strain vam3, hits give low values 1.01 | locus YOR136W, strain idh2, hits give low values 1 | locus YOR144C, strain elg1, hits give low values 0.999 | locus YOR184W, strain ser1, hits give low values 0.997 | locus YOR231W, strain MKK1, hits give low values 1.02 | locus YOR265W, strain rbl2, hits give low values 0.997 | locus YOR270C, strain vph1, hits give low values 0.948 | locus YOR290C, strain snf2, hits give low values 0.931 | locus YOR316C, strain cot1, hits give low values 0.999 | locus YPL051W, strain arl3, hits give low values 1.05 | locus YPL055C, strain LGE1, hits give low values 0.996 and 1.03 | locus YPL078C, strain atp4, hits give low values 1 | locus YPL106C, strain sse1, hits give low values 1.01 | locus YPL240C, strain hsp82, hits give low values 0.99 | locus YPL241C, strain CIN2, hits give low values 1 | locus YPL256C, strain CLN2, hits give low values 1 | locus YPR119W, strain clb2, hits give low values 0.994 | locus YPR141C, strain kar3, hits give low values 0.995 | locus YPR163C, strain tif3, hits give low values 1 | locus YPR167C, strain met16, hits give low values 0.996 | strain wtn01, hits give low values 0.994
